# From ChEMBL document CHEMBL4513146, “CO-ADD screening of Karazin Kharkiv National University (Ukraine) compounds”
# Potency and affinity values are given separately.
# Experiments:
# [1] = test system: Staphylococcus aureus; settings: Concentration 32 ug.mL-1;; ASSAY_TEST Inhibition of Bacterial Growth; detection method Absorption (OD600); MEDIA CAMHB; plate type 384well; NBS; CORNING #3640; time 18 hr
# [2] = test system: Escherichia coli; settings: Concentration 32 ug.mL-1;; ASSAY_TEST Inhibition of Bacterial Growth; detection method Absorption (OD600); MEDIA CAMHB; plate type 384well; NBS; CORNING #3640; time 18 hr
SMILES,Inhibition [1] [%],Inhibition [2] [%]
COc1ccc(NC(=O)Cn2nc3c(Sc4ccccc4)nccn3c2=O)c(OC)c1,-11.13,-9.08
CN(C(=O)Cn1nc2n(Cc3ccco3)c(=O)c3sccc3n2c1=O)c1ccccc1,0.44,-5.3
COc1ccc(NC(=O)Cn2nc3c(N4CCCC(C)C4)nccn3c2=O)cc1OC (stereo not drawn),-18.12,-13.91
O=C(CSc1nnc2c3cc(-c4ccc(F)cc4)nn3ccn12)NCc1ccc(Cl)cc1,-3.32,-11.03
COC(=O)c1ccc(Cn2nc3ccc(S(=O)(=O)N4CCCCCC4)cn3c2=O)o1,-11.6,-1.2
CCCCN(C)c1ccc2nnc(CCc3nc(-c4ccc(C(F)(F)F)cc4)no3)n2n1,7.8,-3.35
O=C(CSc1nnc2c(=O)n(-c3ccc(Br)cc3)ccn12)Nc1cccc(Cl)c1,2.58,-6.43
Cc1ccc(-c2cc3c4nn(CC(=O)Nc5ccc(C)c(Cl)c5)c(=O)n4ccn3n2)cc1C,-5.06,-1.24
COc1ccc(NC(=O)Cn2nc3ccc(SCc4ccc(Cl)cc4)nn3c2=O)cc1OC,0.34,-7.61
